Data: PubChem BioAssay
Records with an inconclusive call do not appear. Activity calls are given as the source filed them. Unless noted, cut-off not given; nearly all actives show AC50 up to about 26 µM.

Assays:
[1] = viability loss in pontine glioma line – cell-based, SU-DIPG-XIII, MIPE5.0, CellTiter-Glo, qHTS, dose response (AID 1347064; cut-off not given, nearly all actives have AC50 up to about 23 µM;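 on AC50: cells exposed to compound for 48 hours before the viability read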); conditions: CellTiter-Glo ATP luminescence
[2] = viability loss in pontine glioma line – cell-based, SU-DIPG-XXV, MIPE5.0, CellTiter-Glo, qHTS, dose response (AID 1347065); conditions: CellTiter-Glo ATP luminescence;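 further: cells exposed to compound for 48 hours before ATP readout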
[3] = JHH-DIPG-1 glioma cell viability, MIPE5.0 library, CellTiter-Glo luminescence, qHTS (AID 1347067); conditions: JHH-DIPG-1 glioma viability, CellTiter-Glo ATP luminescence;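 further: cells exposed to compound for 48 hours before readout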
[4] = growth inhibition of DIPG cells – cell-based, MIPE5.0 library, qHTS (AID 1347068; cut-off not given, nearly all actives have IC50 up to about 30 µM;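 on IC50: cells exposed to compound for 48 hours before viability readout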); conditions: SU-DIPG-XXV viability
[5] = growth inhibition of DIPG cells – cell-based, MIPE4.0 library, CellTiter-Glo luminescence, qHTS (AID 1347066; cut-off not given, nearly all actives have AC50 up to about 30 µM;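 further: cells exposed to compound for 48 hours before readout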); conditions: SU-DIPG-VI viability, CellTiter-Glo ATP luminescence
[6] = viability loss with induced miR-34 in A549 – imaging, A549 dox-inducible miR-34, nuclei and caspase counts, primary screen (AID 1347080;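 active means compounds whose cell count with miR-34 switched on is under 0.7 times the count with it off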); conditions: A549 miR-34 inducible, Hoechst nuclei count, 48 h
[7] = MELAS cybrid and Rieske KO viability enhancers – cell-based, MELAS cybrids, Rieske KO mouse fibroblasts, CellTiter-Glo, primary screen (AID 1508586;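 active means mean z-score across replicates of 1.96 or higher in either the MELAS or the Rieske mutant cell line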;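 further: z relative to plate mean and SD of compound and empty wells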); conditions: low glucose
[8] = stronger effect = lower value, cell number ratio, induced over uninduced
[9] = measured here: relative caspase fold change +Dox/-Dox
[10] = measured here: total cells with miR-34 induction, stronger effect = lower value
[11] = measured here: total cells without miR-34 induction
[12] = MELAS cybrid survival, CellTiter-Glo 48 h, stronger effect = higher value
[13] = Rieske KO mouse fibroblast survival, CellTiter-Glo 72 h

With COc1ncc(Nc2ncc([C@H](C)N3CCN(S(C)(=O)=O)CC3)cc2-c2nc(C)nc(N)n2)cc1F the AC50 [1] was 0.525 µM (active), the AC50 [2] was 0.105 µM (active) and the AC50 [3] was 1.18 µM (active).

For CCS(=O)(=O)N1CCN(c2ccc(Nc3ncc(C(N)=O)c(NC4CC4)n3)cc2)CC1, the AC50 [1] was 16.6 µM (active), the AC50 [2] was 11.8 µM (active) and the AC50 [3] was 14.8 µM (active). The IC50 [4] was 23.5 µM (active).

With CCS(=O)(=O)Nc1ccc(Oc2ccc(F)cc2F)c(-c2cn(C)c(=O)c3[nH]ccc23)c1 the AC50 [1] was 0.105 µM (active), the AC50 [2] was 2.95 µM (active) and the AC50 [3] was 4.68 µM (active).

For COCc1c(-c2ccc(NC(=O)Nc3cc(C(F)(F)F)ccc3F)c(F)c2)c2c(N)ncnn2c1CN1CCOCC1, the AC50 [1] was 0.295 µM (active), the AC50 [2] was 0.186 µM (active) and the AC50 [3] was 6.61 µM (active). For the same molecule, the IC50 [4] was 7.42 µM (active).

In the case of Cc1c(NC(=O)c2cc(C(N)=O)nc3cc(F)ccc23)c(C(F)(F)F)nn1Cc1ccc(C(C)(C)C)cc1, the AC50 [1] is reported as 26.3 µM (active), the AC50 [2] is reported as 20.9 µM (active) and the AC50 [3] is reported as 23.5 µM (active).

In the case of O=C(NC[C@H](O)CN1CCc2ccccc2C1)c1ccnc(NC2CCC2)c1, the outcome [1] is reported as “inactive”, the outcome [2] is reported as “inactive” and the AC50 [3] is reported as 23.5 µM (active). For the same molecule, the outcome [4] was “inactive”.

For NC(=O)c1cnc(N[C@@H]2CCCC[C@@H]2N)nc1Nc1cccc(-n2nccn2)c1, the AC50 [1] was 7.42 µM (active), the AC50 [2] was 5.25 µM (active) and the AC50 [3] was 23.5 µM (active). For the same molecule, the IC50 [4] was 18.6 µM (active).

For c1ccc(CNCc2ccc(CN3CCCNCCNCCCNCC3)cc2)nc1, the outcome [1] was “inactive”, the outcome [2] was “inactive” and the outcome [3] was “inactive”. The outcome [4] was “inactive”.

In the case of C[C@@H](C(=O)Nc1ccc(Cl)cc1)C1CCC(c2ccnc3ccc(F)cc23)CC1 (stereo partly drawn), the outcome [1] is reported as “inactive”, the outcome [2] is reported as “inactive” and the outcome [3] is reported as “inactive”.

For CCNCCc1ccc(CN(CC)c2cc(OC)ccc2[C@@H]2CCc3cc(O)ccc3C2)cc1, the AC50 [1] was 7.42 µM (active), the AC50 [2] was 8.33 µM (active) and the AC50 [3] was 5.25 µM (active). For the same molecule, the IC50 [4] was 3.32 µM (active).

For CONC(=O)Nc1ccc(-c2sc3c(c2CN(C)C)c(=O)n(-c2ccc(OC)nn2)c(=O)n3Cc2c(F)cccc2F)cc1, the outcome [1] was “inactive”, the outcome [2] was “inactive” and the outcome [3] was “inactive”.

In the case of Cc1ccc(NC(=O)[C@H]2CCCN(C(=O)c3c(C)cccc3F)[C@H]2c2ccc(NC3CCCC3)cc2)cc1C(F)(F)F, the outcome [1] is reported as “inactive”, the outcome [2] is reported as “inactive” and the outcome [3] is reported as “inactive”. For the same molecule, the outcome [4] was “inactive”.

With Nc1nccc2c1ncn2[C@@H]1C=C(CO)[C@@H](O)[C@H]1O the outcome [1] was “inactive”, the outcome [2] was “inactive” and the outcome [3] was “inactive”. For the same molecule, the outcome [4] was “inactive”.

With Cc1cc(O)c(-c2ccc([C@@H](C)CN(C)C)cc2)c2c1[nH]c(=O)c1sccc12 the AC50 [1] was 0.417 µM (active), the AC50 [2] was 0.332 µM (active) and the AC50 [3] was 0.417 µM (active). For the same molecule, the IC50 [4] was 0.332 µM (active).

With N#Cc1ccc(-c2c(-c3ncn[nH]3)sc(N3CCOCC3)c2C#N)c(F)c1 the AC50 [1] was 5.9 µM (active), the AC50 [2] was 1.48 µM (active) and the AC50 [3] was 10.5 µM (active). For the same molecule, the IC50 [4] was 4.68 µM (active).

For O=C(NO)c1cnc(NC2(c3ccccc3)CC2)nc1, the AC50 [1] was 3.32 µM (active), the AC50 [2] was 2.95 µM (active) and the AC50 [3] was 2.95 µM (active).

For CN1C(=O)N[C@H](Cc2c[nH]c3c(Cl)cccc23)C1=O, the outcome [1] was “inactive”, the outcome [2] was “inactive” and the outcome [3] was “inactive”.

For Cc1c(C(=O)Nc2ccc(Oc3ccnc4[nH]cc(-c5ccccc5)c34)c(F)c2)c(=O)n(-c2ccc(F)cc2)n1C, the AC50 [1] was 16.6 µM (active), the AC50 [2] was 5.25 µM (active) and the AC50 [3] was 16.6 µM (active).

In the case of Cc1ccc(-n2c(C)cc(-c3nnc4n3CCCCC4)c2C)cc1, the AC50 [1] is reported as 14.8 µM (active), the AC50 [2] is reported as 20.9 µM (active) and the AC50 [3] is reported as 18.6 µM (active).

For CN(C)c1cc(NC(=O)CNC(C)(C)C)c(O)c2c1C[C@H]1C[C@H]3[C@H](N(C)C)C(=O)C(C(N)=O)=C(O)[C@]3(O)C(=O)C1=C2O, the outcome [1] was “inactive”, the outcome [2] was “inactive” and the outcome [3] was “inactive”.

With CN[C@@H](C)C(=O)N[C@H](C(=O)N1CCC[C@H]1C(=O)Nc1snnc1-c1ccccc1)C1CCCCC1 the outcome [1] was “inactive”, the outcome [2] was “inactive” and the outcome [3] was “inactive”. The outcome [4] was “inactive”.

For COc1cccc([C@@H](C)NCCCc2ccccc2Cl)c1, the outcome [1] was “inactive”, the outcome [5] was “inactive” and the outcome [3] was “inactive”. The outcome [4] was “inactive”.

With Cc1nc2ccc(C(=O)N3CCC4(CC3)CC(=O)c3c(cnn3C(C)C)C4)cc2[nH]1 the outcome [1] was “inactive” and the outcome [3] was “inactive”.

In the case of Oc1ccc(C2CCN(c3ccnc4ccccc34)CC2)cc1O, the AC50 [1] is reported as 16.6 µM (active) and the AC50 [3] is reported as 20.9 µM (active).

For CCCS(=O)(=O)Nc1ccc(F)c(C(=O)c2c[nH]c3ncc(Cl)cc23)c1F, the outcome [1] was “inactive”, the outcome [5] was “inactive” and the outcome [4] was “inactive”. The fold change [6, 8] was 0.766 (inactive), the fold change [6, 9] was 1.15 and the cell count [6, 10] was 4220. For the same molecule, the cell count [6, 11] was 5520, the z-score [7, 12] was -0.49 (inactive) and the z-score [7, 13] was 0.575.

In the case of Cn1cc(-c2cnc3ccc4ccc(CS(=O)(=O)NCc5ccccn5)cc4c(=O)c3c2)cn1, the outcome [1] is reported as “inactive”, the outcome [2] is reported as “inactive” and the outcome [4] is reported as “inactive”.

For CCOCc1nc2c(N)nc3ccccc3c2n1CC(C)(C)O, the outcome [1] was “inactive”, the outcome [2] was “inactive” and the outcome [4] was “inactive”.

With CCN(CCCOc1ccc2c(Nc3cc(CC(=O)Nc4cccc(F)c4)[nH]n3)ncnc2c1)CCOP(=O)(O)O the outcome [1] was “inactive”, the AC50 [2] was 1.18 µM (active) and the outcome [4] was “inactive”.

For CC1(N)CCN(c2cccnc2NC(=O)c2nc(-c3ncccc3C(F)(F)F)cnc2N)CC1, the outcome [1] was “inactive” and the outcome [3] was “inactive”.

With COc1cccc(-c2ccc(NC(=O)C3=C(C(=O)O)CCC3)c(F)c2)c1 the outcome [1] was “inactive”, the outcome [2] was “inactive” and the outcome [4] was “inactive”.

In the case of c1cn2cc(-c3ccc4cn[nH]c4c3)nc(Nc3ccc(N4CCOCC4)cc3)c2n1, the AC50 [1] is reported as 11.8 µM (active), the AC50 [2] is reported as 6.61 µM (active) and the AC50 [3] is reported as 14.8 µM (active). For the same molecule, the outcome [4] was “inactive”, the fold change [6, 8] was 0.776 (inactive) and the fold change [6, 9] was 0.455. For the same molecule, the cell count [6, 10] was 4570, the cell count [6, 11] was 5880 and the z-score [7, 12] was 1.34 (inactive). The z-score [7, 13] was 0.233.

With C=CCN(/C=C1\C(=O)O[C@@H](COC)[C@]2(C)C1=C(O)C(=O)C1=C2[C@@H](OC(C)=O)C[C@]2(C)C(=O)CC[C@H]12)CC=C the AC50 [1] was 16.6 µM (active), the AC50 [2] was 9.34 µM (active) and the outcome [4] was “inactive”.

For Cc1c(-c2ccc(-c3ccccc3F)cc2)nc2ccc(F)cc2c1C(=O)O, the outcome [1] was “inactive” and the outcome [3] was “inactive”.

With O=C(Nc1ccc(F)c(C(F)(F)F)c1)Nc1nnc(-c2ccncc2)s1 the outcome [1] was “inactive”, the outcome [5] was “inactive” and the outcome [3] was “inactive”. The outcome [4] was “inactive”.

In the case of CN(C)Cc1cccc(N=C(c2ccccc2)c2c(O)[nH]c3cc(C(=O)N(C)C)ccc23)c1, the outcome [1] is reported as “inactive”, the outcome [5] is reported as “inactive” and the IC50 [4] is reported as 18.6 µM (active). For the same molecule, the fold change [6, 8] was 0.785 (inactive), the fold change [6, 9] was 1.01 and the cell count [6, 10] was 3180. The cell count [6, 11] was 4050, the z-score [7, 12] was -0.347 (inactive) and the z-score [7, 13] was 0.635.
